# Not all results are given here.
# aSyn 5UTR act: Activators via SNCA 5'UTR binding, MLPCN | 300,000 tested, 7.1% active | alpha-synuclein 5'UTR reporter, activators screen | activity score, % (tested at 7.5 µM), hits read low | AID 1814; in the data active = activity score below about -60%
# * hit, by the source's call.
SMILES,aSyn 5UTR act
Cc1ccc(NC(=O)Cc2cccs2)cc1Cl,-116*
Cc1nc(NC(=O)CCc2ccccc2)ccc1Br,-145*
Fc1cccc(NCCc2c[nH]c3ccccc23)n1,-101*
COc1ccc(OC(=O)c2ccc(Cl)cc2)c(C(C)=O)c1,-78*
CCOC(=O)C1(Cc2cccc(Cl)c2)CCCN(C(=O)c2ccnn2C)C1 (stereo not given),-85*
C=CCn1c(SCC(=O)c2[nH]c(C)c(C(=O)OC)c2C)nc2scc(-c3ccc(OC)c(OC)c3)c2c1=O,61
O=C(c1ccccc1)c1cccc(NC(=O)c2ccco2)c1,-120*
O=C(CCSc1ccccc1)N1CCCC1,-80*
O=C(Nc1ccc(N2CCCC2)cc1)c1ccccc1F,-80*
O=C1c2ccccc2C(=O)c2c1ncn2-c1ccccc1,70
COc1ccc2cc(C(=O)c3ccccc3)c(=O)oc2c1,-151*
COc1ccc(OC)c(CNc2ccc3c(c2)CCC3)c1,-118*
Cc1cccc(OCCN2C(=O)c3ccccc3C2=O)c1,-67*
CSc1cccc(NC(=O)N2CCCC(CNS(=O)(=O)Cc3ccccc3)C2)c1 (stereo not given),-98*
NC(=O)c1ccccc1NC(=O)/C=C/c1ccc(Cl)cc1,-110*
CCOC(=O)c1sc(NC(=S)NC(=O)C2CC2)cc1C,-85*
CSc1ccc(/C=C/C(=O)c2ccc(O)cc2)cc1,-172*
Cc1ccc(-c2csc(-c3c[nH]c4ccccc34)n2)c(C)c1,-92*
COc1ccc([C@@H]2[C@@H]3C(=O)N(C(C)(C)C)C(=O)[C@@H]3[C@]3(Cc4ccccc4)C(=O)N(c4cccc(C)c4)C(=O)N23)cc1,-63*
O=C(Nc1ccc(C2SCCS2)cc1)c1ccccc1,-88*
O=C(NC(=S)Nc1ncccn1)c1ccc(Cl)cc1Cl,-165*
Cc1ccc(OCc2cc(C(=O)N(CCO)Cc3cccs3)no2)cc1C,-81*
COc1ccc(S(=O)(=O)N2Cc3ccccc3CC2C(=O)Nc2nccs2)cc1 (stereo not given),-158*
Fc1ccc(NC(=S)Nc2nccs2)cc1,-128*
CCN(CC)S(=O)(=O)c1cc(C(=O)Oc2cccc(-c3cnc4ccccc4n3)c2)ccc1Br,-99*
SMILES,aSyn 5UTR act
Cc1ccc(NC(=O)Nc2cnccn2)cc1C,-68*
O=c1[nH][nH]c(C(F)(F)F)c1C=Nc1ccc(Cl)cc1,-71*
CC(=Nc1ccccc1O)c1sc2ccccc2c1O,-93*
COc1ccc(C2C(C(=O)Nc3cc(OC)c(OC)c(OC)c3)c3ccccc3C(=O)N2C)cc1 (stereo not given),98
Clc1ccc(COn2nnc3ccccc32)c(Cl)c1,-151*
Cc1nc(Nc2ccccc2)sc1C(=O)c1ccccc1,-68*
OCc1ccc(N=Nc2ccccc2)cc1,-84*
COC(=O)c1sc(NC(=O)c2ccc(C)o2)nc1C,-203*
S=C1NC2=C(CCCC2=C2SCCS2)C(c2ccccc2)N1 (stereo not given),-324*
CCCCC(=O)N1CCCC(c2nc(-c3cccc(OC)c3)no2)C1 (stereo not given),-141*
COc1ccc(Br)cc1C(=O)Nc1cc(C)cc(C)c1,-62*
Nc1c2ccccc2nc2ccccc12,89
COC(=O)c1ccc(C2N=C(c3cccs3)CC(c3ccccc3O)N2)cc1 (stereo not given),-98*
COc1ccc(CCNc2ncnc3sc(C)cc23)cc1OC,77
c1ccc(-c2nnc(-c3ccncc3)o2)cc1,-89*
CN(C)c1ccc(N=C/C=C2\N(C)c3ccccc3C2(C)C)cc1,-114*
Nc1cccn2c(-c3ccc(Cl)cc3)cnc12,-260*
N#Cc1c(NC(=S)NC(=O)c2ccccc2)sc2c1CCC2,-126*
C#CCOCCOCCOCCNc1nc(N2CCN(C(=O)CCCCCCCCCCNC(=O)[C@H](CCCCN)n3cc(CCCC(=O)O)nn3)CC2)nc(N2CCN(C(=O)CCCCCCCCCCNC(=O)[C@H](CCCN=C(N)N)n3cc(C[C@@H](C)CC)nn3)CC2)n1,-132*
O=C(NC1=NCCS1)c1csc2ccccc12,-183*
CN(C)CCCN(C(=O)CCc1ccccc1)c1nc2ccc(Cl)cc2s1,109
Cc1ccc(NC(=S)NC(=O)c2ccc(Br)o2)c(C)c1,-181*
Cc1cc(C(c2nnnn2Cc2ccccc2)N2CCOCC2)c(C)n1-c1ccc2c(c1)OCO2 (stereo not given),-315*
O=C(/C=C/c1ccccc1)CC(=O)c1ccccc1O,-201*
Oc1ccc(-c2csc(Nc3ccccn3)n2)cc1O,-139*
SMILES,aSyn 5UTR act
Cc1ccc(OC(=O)COc2ccccc2C)c(-n2nc3ccccc3n2)c1,-233*
CC(=O)Nc1cccc(NC(=O)COc2ccccc2C)c1,-77*
CN1CCN(c2ccc(NC(=O)c3cc4ccccc4o3)cc2)CC1,-64*
Cc1nc2ccc(NC(=O)Cc3ccsc3)cc2s1,-108*
CCOC(=O)c1cc2ccc3ccccc3c2s1,-169*
Clc1ccc(-n2nnc(-c3ncc[nH]3)n2)cc1Cl,-171*
CNc1nc(-c2ccc([N+](=O)[O-])cc2)cs1,-135*
Cc1cccc2nc(COc3ccc4ccccc4c3Br)cn12,-203*
c1ccc(C2=NN(c3ccccc3)CC2)cc1,-157*
CCOC(=O)c1cc(-c2ccccc2)sc1NC(=O)COC(=O)c1cccc(S(N)(=O)=O)c1,72
COc1ccc2cc(C(N)=O)c(=Nc3ccccc3)oc2c1,-90*
O=C(NCc1cccnc1)/C(=C\c1ccc(-c2ccc(Cl)c(Cl)c2)o1)S(=O)(=O)c1ccccc1,-332*
O=C(O)c1ccccc1-c1csc(-c2ccccc2)n1,-118*
CC(C)NC(=O)c1cc(-c2cccs2)on1,-127*
CCCCN(CC)CCNC(=O)c1cc2c(-c3ccccc3F)nn(C)c2s1,-75*
CCCN1C/C(=C/c2ccc3c(c2)OCO3)C(=O)/C(=C/c2ccc3c(c2)OCO3)C1,-105*
Clc1ccccc1-c1nnc2sc(-c3ccc4c(c3)OCO4)nn12,-91*
Cc1ccc(-c2nc3ncccc3o2)cc1NC(=O)c1ccc([N+](=O)[O-])o1,-511*
CC1=NN(C(N)=S)C(=O)C1N=Nc1cccc(C)c1 (stereo not given),-75*
COc1cc(/C=C2/C(=N)N3OC(C)=CC3=NC2=O)ccc1OCCOc1ccc(C)cc1,-75*
Cc1ccc(NN=C2c3ccccc3-c3ccccc32)cc1,-212*
CCOC(=O)c1ccc(NC(=O)c2ccco2)cc1,-189*
Cc1nc(N2CCN(C(=O)c3ccco3)CC2)nc2c1C(=O)CCC2,-121*
N#CC1=C(N)Oc2ccc3ccccc3c2C1c1cccnc1 (stereo not given),54
O=C1CCCC/C1=C/Nc1ccc2c(c1)OCO2,-139*
SMILES,aSyn 5UTR act
c1ccc(Nc2nc3ccccc3o2)cc1,-189*
CC(=O)N(Cc1ccco1)c1nc(C(=O)Nc2ccc(Cl)cc2)c(C)s1,-105*
O=C1C=C(c2ccccc2)C[C@H](c2cccs2)[C@H]1n1nnc([N+](=O)[O-])n1,88
Cc1c(C(=O)Nc2ccccc2)cnn1-c1ccccc1,-68*
COc1ccc(NC(=O)Nc2ccc3c(c2)CCC3)cc1,-149*
O=C(NC1CCCC1)c1cc2cc(Br)ccc2o1,-139*
CCC(=O)Nc1cccc(-c2cnc3ccccc3n2)c1,-122*
NC(=O)c1c(NC(=O)c2ccccc2F)sc2c1CCCC2,-170*
